The supplement of paper PMC12632987

T1: USP38, Q8NB14
T1 chain: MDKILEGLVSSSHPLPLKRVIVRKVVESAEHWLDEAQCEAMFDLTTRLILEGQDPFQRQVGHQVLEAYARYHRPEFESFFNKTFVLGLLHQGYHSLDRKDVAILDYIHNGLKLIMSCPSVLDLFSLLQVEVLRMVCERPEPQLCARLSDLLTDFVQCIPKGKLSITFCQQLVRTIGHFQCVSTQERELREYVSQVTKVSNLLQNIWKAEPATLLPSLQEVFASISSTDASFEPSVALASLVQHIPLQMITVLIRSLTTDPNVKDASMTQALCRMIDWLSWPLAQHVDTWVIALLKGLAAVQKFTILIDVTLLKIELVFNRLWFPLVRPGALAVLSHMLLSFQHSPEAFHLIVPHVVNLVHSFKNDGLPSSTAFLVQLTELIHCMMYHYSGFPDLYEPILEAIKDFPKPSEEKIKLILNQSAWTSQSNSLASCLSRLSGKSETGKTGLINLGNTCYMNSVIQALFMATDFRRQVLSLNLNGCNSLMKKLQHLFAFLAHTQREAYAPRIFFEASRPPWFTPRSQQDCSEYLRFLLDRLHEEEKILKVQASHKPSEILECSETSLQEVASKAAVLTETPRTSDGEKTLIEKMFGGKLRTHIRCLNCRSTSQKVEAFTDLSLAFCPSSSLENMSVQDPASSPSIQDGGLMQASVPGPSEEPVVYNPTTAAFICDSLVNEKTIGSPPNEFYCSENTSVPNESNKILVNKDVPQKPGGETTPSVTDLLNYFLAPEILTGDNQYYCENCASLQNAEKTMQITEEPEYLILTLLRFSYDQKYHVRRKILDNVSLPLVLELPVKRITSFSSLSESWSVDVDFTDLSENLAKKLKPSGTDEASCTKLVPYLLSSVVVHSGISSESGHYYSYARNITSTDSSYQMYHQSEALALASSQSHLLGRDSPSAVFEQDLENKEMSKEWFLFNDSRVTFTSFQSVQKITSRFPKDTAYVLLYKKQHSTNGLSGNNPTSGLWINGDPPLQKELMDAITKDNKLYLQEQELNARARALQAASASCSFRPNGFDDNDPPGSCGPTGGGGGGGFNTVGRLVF

B1: usp_38_diff_out_2_61_511 (protein)
chain: NKELEEQIKEIKKLIEEAKKLVEELEALLDTADEATLEKLLEEAEKVLNKAIDLLVQAFEQAHEAGDEEALKQLDELWDELGKVAARLREARERLTRRRR
B2: usp_38_diff_out_2_61_512 (protein)
chain: SEELEEKAKKIKELIEEAKKLVEEIEKELDTADLAELEKKLKEAEEVINKAIDELEELYKKAVLLGDEEAIKKANELWDELGEVAARYNEVRRRLTERKL
B3: usp_38_diff_out_2_113_474 (protein)
chain: DPEERRKEAELYRDIILEGAEQLLRLAKAGRLTPDRTKVMLGGIVHAAEEAYELDPSVKPTIEEVIKKLEEVYELVKDKNPEVAAEIKEAIEKLKEILKK
B4: usp_38_diff_out_2_35_494 (protein)
chain: SSAERAAREALLAEIDAKIDEAVALTREALELLAEINAPEEEFDELFKTYDAAMTALTTAARLVREGAPQEEIEKAKAKAEAALAKLKALLEEAKKRAKE
B5: usp_38_diff_out_2_35_493 (protein)
chain: SMEERREREERLKEIGARIDEAHELTREALELLAEIDAPQERFDRLFATYDAAMRALTAEARAVREGAPQEEIDRLRAEAEAALAELKALLAEARKLAAE
B6: usp_38_diff_out_2_113_475 (protein)
chain: DPEVREEIREAALSNLLSSLEELLKIAKENRRSEETMRMMVRGVIEAALELIRELNLPEEDVKKILELLEEVRKALAEKNPELAKLAQEGIEELRKAAEE
B7: usp_38_diff_out_2_141_476 (protein)
chain: SEADELFREAFEREARAVAEEARKLIPKRLAIAERLAARGDLASLEERRTRVRAQAGAFRAMAEELEEMGGRPEVIELLRATAAELEEAAARIEELIAKL
B8: usp_38_diff_out_2_35_490 (protein)
chain: MEEEEAFRKKVKEELDKMQDEAHEATTETLELLAEADAPLERFDELMRKYDEFMEAAAKTYKLIEEGASKEEIEKALKEAREKYKEFMEFAEKLKKEVAA
B9: usp_38_diff_out_2_35_492 (protein)
chain: SEEEEKAREEARKEIDELTDELNKTTSETLEALAEADAPLEKFDELMAKYSEAARALAATYKLIQEGAPLEEIEKALKEAKEAVEAFKKFAEELLKEAKA
B10: usp_38_diff_out_2_61_507 (protein)
chain: SAELQAQAERIEALLAQAEALIAELEAQLDTADEATLRALLAEAQAVLDEAIDLLVELYLRAHEAGDEEALAQADALWDRLGAVAARLRRAREALTDRLS
B11: usp_38_diff_out_2_61_510 (protein)
chain: NKELEKMIKEIEAKIKEAKALVDELEAGLDTLDEETLEALLAEARAVLDEAIDLLVKAYELAHELDDKEALERLDKLWDELGEVAARLREARERFTRRRR
B12: usp_38_diff_out_2_35_489 (protein)
chain: SEEEEEFRREARERLDKLADEVNDTTRETLEALAEADAPLEEIERVLEESDKAFKAIAEAYRLIREGASREEIEEALKKAEEKVKEFKKYAEEVLKRLKE
B13: usp_38_diff_out_2_113_472 (protein)
chain: DPEEKKKEAELYKDIITEGADQLLELAKKGKLTPDRTAVMTAGIVHAAEVAYELDPSVKPTIEEVIKKLEEVYELVKDKNPEVAKIIEEAIKKLKEILKK
B14: usp_38_diff_out_2_35_491 (protein)
chain: AAAEAARREEIRRRIDEMVDEANELTAETLEKLAEADAPDEKFEELFEAYDELMRLLARTYRLIREGAPLEEIERALEEAERKLEEFKKLAEELKKEAEE
B15: usp_38_diff_out_2_61_508 (protein)
chain: SEELEEKLEEVRRLLEEARRLIEELRRRLDTADEATLRALLREAESVLNEAIDLLIEVYNEAHELGDEETLEKADELWDELGRVAAELRRAREEFTDRVR
B16: usp_38_diff_out_2_61_509 (protein)
chain: SEELKKKAEEIEKLLREARELIAEARAGLDTRDPAELRALLREAERVLDEAIDLLVEFYEEAVEAGDEEALKKADELWDELGRAAKELRELRERLTERVR

Molecular target: T1, USP38, Q8NB14
Assay: median log2 fold change of GCK-ALFA target abundance (FLAG IP / Myc IP barcode read proportion) (log2 ratio); each designed protein is fused to an ALFA-tag nanobody in HEK293 cells to bring the named protein to FLAG-tagged glucokinase (GCK); Myc marks an untargeted standard; higher = target protein stabilised (more abundant)
Settings: target protein: 3xFLAG-MCP-GCK-ALFA reporter; HEK293 landing pad (RPLP)
Summary of the method: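 An ALFA-nanobody-fused binder library was recombined into HEK293 landing-pad cells and induced with 2 μg mL^−1 doxycycline. Cells were transfected with a plasmid expressing a FLAG-tagged target and a Myc-tagged standard. After 48 h, lysates underwent anti-FLAG and anti-Myc immunoprecipitation, and circular RNA barcodes were reverse transcribed, amplified and sequenced. Target abundance is the per-binder median log2 ratio of FLAG to Myc barcode read proportions. Barcodes needed ≥10^−7 proportion in both replicates, binders ≥3 barcodes per replicate, and a 10^−6 pseudocount was added; the two replicates were pooled.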

Binder	median log2 fold change
B1	0.412
B2	0.151
B3	-0.0131
B4	-0.0997
B5	-0.077
B6	0.205
B7	-0.698
B8	0.00989
B9	0.112
B10	-0.299
B11	0.4
B12	0.192
B13	0.269
B14	0.305
B15	-0.394
B16	0.28
